B1: Caulobacter ParB omega fusion; a variant is named by its letters at X, in order, B8GW30 (parent)
chain: MESVVVGEPGMSEGRRGLGRGLSALLGEVDAAPAQAPGEQLGGSREAPIEILQRNPDQPRRTFREEDLEDLSNSIREKGVLQPILVRPSPDTAGEYQIVAGERAWRAAQRAGLKTVPIMVRELDDLAVLEIGIIENVQRADLNVLEEALSYKVLMEKFERTQENIAQTIGKSXSHVANXMRLLXLPDEVQSYLVSGELTAXHARAIAAAADPVALAKQIIEGGLSVRETEALARKAPNLSAGKSKGGRPPRVKDTDTQALESDLSSVLGLDVSIDHRGSTGTLTITYATLEQLDDLCNRLTRGI

The full ranking holds about 81,000 sequences; the median of “one-hybrid fitness for binding NBS DNA” is about -0.1, and the highest 2% start at about 0.36. The sample as a whole holds a higher share of the highest values than the screen did.

Variants of B1 are the subject of this experiment. The experiment can be described thus: one-hybrid fitness for binding NBS DNA (the Noc-binding site; scaled: cognate 1, non-cognate 0); higher = stronger binding. Conditions: with NBS DNA site. The method in brief: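 Pre- and post-selection plasmids were Illumina-sequenced, three replicate libraries were pooled, and any variant with under 10 reads was removed. The libraries were Caulobacter ParB with four specificity codons randomised, selected in E. coli USO through a HIS3 reporter whose site is 19 bp from the promoter. Cells grew 48 hours at 37°C on M9 without histidine, with 0.1 mM IPTG and 5 mM 3-AT. Fitness is the log change in variant-to-wild-type read ratio, rescaled against cognate and non-cognate.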
With MCAS, the “one-hybrid fitness for binding NBS DNA” value was at most 0.2. With PTRY, the “one-hybrid fitness for binding NBS DNA” value is at most 0.2. As for CVKD, the figure is at most 0.2; as for PVDC, at most 0.2. For YENN the value was at most 0.2. As for QHSL, the figure is at most 0.2; as for RRVM, 0.206; as for RRYG, 0.331. For the variant RRRG, the “one-hybrid fitness for binding NBS DNA” value came to 0.497. Take RCRM: the “one-hybrid fitness for binding NBS DNA” value was determined as 0.231. With RRYM, the “one-hybrid fitness for binding NBS DNA” value is 0.296.

As for RRVS, the “one-hybrid fitness for binding NBS DNA” value was 0.605. As for RCVS, the figure is 0.335.

Turning to RRDG, the “one-hybrid fitness for binding NBS DNA” value is at most 0.2. With RRKM, the “one-hybrid fitness for binding NBS DNA” value stood at 0.647. Regarding RRRM, the “one-hybrid fitness for binding NBS DNA” value worked out at 0.651. As for RRVD, the figure is at most 0.2; as for RCKM, 0.238.

Turning to HRIT, the “one-hybrid fitness for binding NBS DNA” value is at most 0.2. Take SNQT: the “one-hybrid fitness for binding NBS DNA” value is at most 0.2. As for TVTC, the figure is at most 0.2; as for GVCG, at most 0.2; as for MMPN, at most 0.2. For MEVE, the “one-hybrid fitness for binding NBS DNA” value was at most 0.2. Take LLMQ: the “one-hybrid fitness for binding NBS DNA” value is at most 0.2. Take CKKG: the “one-hybrid fitness for binding NBS DNA” value was at most 0.2. As to RRKD, the “one-hybrid fitness for binding NBS DNA” value turned out to be 0.226. As for RRKE, the figure is 0.214; as for RCKN, 0.27. As for RRKN, the figure is 0.646; as for RRKS, 0.68; as for RRRF, 0.442.

For the variant RRKP, the “one-hybrid fitness for binding NBS DNA” value came to 0.379. Regarding RRVP, the “one-hybrid fitness for binding NBS DNA” value was at most 0.2. Regarding RRVN, the “one-hybrid fitness for binding NBS DNA” value was 0.238. In the case of RRYP, the “one-hybrid fitness for binding NBS DNA” value is at most 0.2. For RRDF the value was at most 0.2. Turning to RRYF, the “one-hybrid fitness for binding NBS DNA” value was at most 0.2. For TKMW the value was at most 0.2; for MWVR, at most 0.2; for CLAT, at most 0.2. Take TSDV: the “one-hybrid fitness for binding NBS DNA” value was at most 0.2. For AMPA the value was at most 0.2; for PHPV, at most 0.2; for QICI, at most 0.2.

As for IYNQ, the “one-hybrid fitness for binding NBS DNA” value is at most 0.2. Take TYVC: the “one-hybrid fitness for binding NBS DNA” value is at most 0.2. Take YDYM: the “one-hybrid fitness for binding NBS DNA” value is at most 0.2. For LLAR the value was at most 0.2; for RCKF, at most 0.2; for RRVH, 0.321. As for RRKH, the figure is 0.798. As for RRVK, the figure is at most 0.2; as for RCKK, 0.248.

With RRVY, the “one-hybrid fitness for binding NBS DNA” value is 0.301. For RRKY the value was 0.79. As for RRVF, the figure is at most 0.2. As for RRKL, the figure is 0.259. For RSKY, the “one-hybrid fitness for binding NBS DNA” value stood at 0.29. As to RRKK, the “one-hybrid fitness for binding NBS DNA” value turned out to be 0.438. As to RRKF, the “one-hybrid fitness for binding NBS DNA” value was determined as 0.484.

For SCIR, the “one-hybrid fitness for binding NBS DNA” value was at most 0.2. Turning to RESS, the “one-hybrid fitness for binding NBS DNA” value is at most 0.2.

For the variant WPIG, the “one-hybrid fitness for binding NBS DNA” value was at most 0.2. As for WPLC, the figure is at most 0.2; as for PERM, at most 0.2; as for FMPK, 0.314. As for RISS, the figure is 0.358.

For SLQG, the “one-hybrid fitness for binding NBS DNA” value was at most 0.2. As for DCLR, the figure is at most 0.2. For PTRA, the “one-hybrid fitness for binding NBS DNA” value is at most 0.2. For RWVV the value was at most 0.2; for QWNR, 0.304; for QMMQ, at most 0.2. CVMR: the “one-hybrid fitness for binding NBS DNA” value is at most 0.2. As to TNHL, the “one-hybrid fitness for binding NBS DNA” value was at most 0.2. For ESDR the value was at most 0.2. As for LVTW, the figure is at most 0.2; as for PNSF, at most 0.2.

In the case of LPGR, the “one-hybrid fitness for binding NBS DNA” value is at most 0.2. For QLIH, the “one-hybrid fitness for binding NBS DNA” value is at most 0.2. As to RCNM, the “one-hybrid fitness for binding NBS DNA” value was at most 0.2.

In the case of RRDM, the “one-hybrid fitness for binding NBS DNA” value was at most 0.2. Consider RRVG, for which the “one-hybrid fitness for binding NBS DNA” value came to 0.298. With RCKG, the “one-hybrid fitness for binding NBS DNA” value is at most 0.2. For RRNM the value was 0.428; for RRKG, 0.461; for YVLT, at most 0.2.

In the case of LIAF, the “one-hybrid fitness for binding NBS DNA” value was at most 0.2. For KLGG the value was at most 0.2; for ELRQ, at most 0.2; for RSSE, at most 0.2. As for GPWL, the figure is at most 0.2; as for QHGA, 0.208; as for QLGA, at most 0.2.

In the case of QAGA, the “one-hybrid fitness for binding NBS DNA” value was 0.221. For QSGA the value was 0.291; for QCGA, 0.364. As for QRGA, the figure is 0.653. For PSYL, the “one-hybrid fitness for binding NBS DNA” value is at most 0.2.

Turning to ACER, the “one-hybrid fitness for binding NBS DNA” value is at most 0.2. For PNTQ the value was at most 0.2; for RLAR, 0.42. For RIFR, the “one-hybrid fitness for binding NBS DNA” value worked out at 0.243. As for RIAN, the figure is at most 0.2. Turning to RHAR, the “one-hybrid fitness for binding NBS DNA” value came to 0.427. On to RAAN, for which the “one-hybrid fitness for binding NBS DNA” value is at most 0.2. RAAR: the “one-hybrid fitness for binding NBS DNA” value was 0.385. In the case of RLAN, the “one-hybrid fitness for binding NBS DNA” value is at most 0.2.

In the case of RAFR, the “one-hybrid fitness for binding NBS DNA” value was 0.27. As for RLFR, the figure is 0.247; as for RHAD, at most 0.2; as for RIAR, 0.384. As to RHFR, the “one-hybrid fitness for binding NBS DNA” value was 0.206.

Regarding RMFS, the “one-hybrid fitness for binding NBS DNA” value came to 0.221. As for FGDR, the “one-hybrid fitness for binding NBS DNA” value was at most 0.2. For GIAC the value was at most 0.2; for MKIR, at most 0.2. Turning to FHKW, the “one-hybrid fitness for binding NBS DNA” value was at most 0.2. With PVKH, the “one-hybrid fitness for binding NBS DNA” value is at most 0.2.

As to TANL, the “one-hybrid fitness for binding NBS DNA” value was at most 0.2. As to VPPG, the “one-hybrid fitness for binding NBS DNA” value is at most 0.2. For KWAS the value was at most 0.2; for RFAR, 0.242. As for RPAR, the figure is at most 0.2; as for RSAH, at most 0.2.

On to RSFR, for which the “one-hybrid fitness for binding NBS DNA” value was determined as 0.28. As for RSAR, the “one-hybrid fitness for binding NBS DNA” value worked out at 0.438. As for RCAR, the figure is 0.529.

In the case of PHEL, the “one-hybrid fitness for binding NBS DNA” value was at most 0.2.

With IQNS, the “one-hybrid fitness for binding NBS DNA” value was at most 0.2. For the variant WRET, the “one-hybrid fitness for binding NBS DNA” value was at most 0.2. For AVER the value was at most 0.2; for TMML, at most 0.2. As for YKNT, the figure is at most 0.2; as for YKDS, 0.297. On to YKYT, for which the “one-hybrid fitness for binding NBS DNA” value is at most 0.2. On to YKDT, for which the “one-hybrid fitness for binding NBS DNA” value is 0.385. As for YKDR, the figure is 0.512; as for YKDN, at most 0.2. On to YKDH, for which the “one-hybrid fitness for binding NBS DNA” value is 0.692. Turning to YKNR, the “one-hybrid fitness for binding NBS DNA” value was at most 0.2.

Regarding YKYR, the “one-hybrid fitness for binding NBS DNA” value was at most 0.2. As for PGCP, the figure is at most 0.2; as for ARAS, at most 0.2. For RMPC the value was at most 0.2. For IYSS, the “one-hybrid fitness for binding NBS DNA” value is at most 0.2. Consider KREW, for which the “one-hybrid fitness for binding NBS DNA” value is at most 0.2. For VDGI the value was at most 0.2. As for QVNY, the figure is at most 0.2. For CDAR the value was at most 0.2.

With CPEM, the “one-hybrid fitness for binding NBS DNA” value was at most 0.2.

For the variant GLTI, the “one-hybrid fitness for binding NBS DNA” value is at most 0.2. For PMWG the value was at most 0.2. For the variant RSKP, the “one-hybrid fitness for binding NBS DNA” value was at most 0.2.

Take RMKM: the “one-hybrid fitness for binding NBS DNA” value is 0.216. Consider RMVT, for which the “one-hybrid fitness for binding NBS DNA” value worked out at 0.296.

With RAVT, the “one-hybrid fitness for binding NBS DNA” value was 0.237. As for RAKN, the figure is at most 0.2; as for NFKT, at most 0.2. For RSVT the value was 0.238; for RFVT, at most 0.2. For RAKT the value was 0.623.

Turning to RFKT, the “one-hybrid fitness for binding NBS DNA” value worked out at 0.512. As for RMKT, the figure is 0.606. Regarding RSKT, the “one-hybrid fitness for binding NBS DNA” value came to 0.618. As for PIPI, the figure is at most 0.2; as for SQAS, at most 0.2. For ERWR the value was at most 0.2; for DMMR, at most 0.2. For DFLL the value was at most 0.2. AIKF: the “one-hybrid fitness for binding NBS DNA” value is at most 0.2. As for LHHN, the figure is at most 0.2; as for WGHS, at most 0.2.

Consider RCSQ, for which the “one-hybrid fitness for binding NBS DNA” value was at most 0.2. Take RHVT: the “one-hybrid fitness for binding NBS DNA” value was at most 0.2. As for RIKT, the figure is 0.623; as for RIVT, 0.243. In the case of REKT, the “one-hybrid fitness for binding NBS DNA” value was at most 0.2. As to RPKT, the “one-hybrid fitness for binding NBS DNA” value is at most 0.2.

Turning to RHKD, the “one-hybrid fitness for binding NBS DNA” value is at most 0.2. RIKN: the “one-hybrid fitness for binding NBS DNA” value was at most 0.2. For RCKT the value was 0.653. As for RHKT, the figure is 0.578; as for HNER, at most 0.2. As for YSVR, the figure is at most 0.2. As for NNAI, the “one-hybrid fitness for binding NBS DNA” value was at most 0.2. Regarding ECLL, the “one-hybrid fitness for binding NBS DNA” value was at most 0.2. As for LKEG, the figure is at most 0.2; as for QCAT, 0.533.

Regarding QSAP, the “one-hybrid fitness for binding NBS DNA” value is at most 0.2. For QSAT the value was 0.395; for QPAT, at most 0.2. On to QLFT, for which the “one-hybrid fitness for binding NBS DNA” value worked out at 0.289. For the variant QLAT, the “one-hybrid fitness for binding NBS DNA” value stood at 0.396. As for QAFT, the figure is 0.326; as for QLAH, at most 0.2.

With QIAT, the “one-hybrid fitness for binding NBS DNA” value came to 0.28. As for QAAH, the figure is at most 0.2.

For the variant QAAT, the “one-hybrid fitness for binding NBS DNA” value is 0.401.

For the variant QSAN, the “one-hybrid fitness for binding NBS DNA” value is at most 0.2.

(Values after a collection of fitness landscapes (doi:10.1016/j.celrep.2020.107928).)
